JMJD2A Tudor: JMJD2A Tudor domain (human) inhibition | O75164 | AlphaScreen JMJD2A-Tudor / H3K4me3 peptide binding | Potency, µM (highest dose often 114 µM), for the others: top-dose activity change, negative = inhibition, usual class: inhibitors | 390,000 tested, 4.4% active | AID 504339; further: on the % scale 0 is the no-effect control and ±100 the full control effect; nearly all actives have a fitted effect of over 50% in size
HP1b chromo inh: blocks HP1-beta chromodomain binding to methylated histone tails. Potency, µM (titrated, usually from 114 µM), for inactives: at the top dose activity change, negative = inhibition, most hits filed as inhibitors. 390,000 tested, 0.56% active. P83916. AlphaScreen HP1-beta / biotin-H3K9me3 peptide binding; further: nearly all actives have a fitted effect of over 70% in size
Target sequence (P83916 whole entry, looked up): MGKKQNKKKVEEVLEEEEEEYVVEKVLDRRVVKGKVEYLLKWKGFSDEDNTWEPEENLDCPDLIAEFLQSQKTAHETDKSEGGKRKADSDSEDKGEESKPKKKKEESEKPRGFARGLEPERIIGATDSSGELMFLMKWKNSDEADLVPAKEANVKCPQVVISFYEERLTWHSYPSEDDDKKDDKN
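HP1-beta protein (50 nM final) preincubated 30 min at room temperature with biotinylated H3(1-18)K9me3 peptide (50 nM) in PBS pH 7.4, 0.01% Tween-20, then compound added for 30 min. AlphaScreen streptavidin donor/nickel chelate acceptor beads (10 ug/mL final), 30 min dark, luminescence read.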
G9a block: blocks human histone lysine methyltransferase G9a; Q96KQ7; G9a H3K9 monomethylation, AlphaScreen, 2 h; Potency, µM (doses to about 102 µM), for the others: at the top dose activity, negative = inhibition, actives largely listed as inhibitors; 350,000 tested, 8.8% active; AID 504332; further: on the % scale 0 is the no-effect control and ±100 the full control effect; nearly all actives have a fitted effect of over 75% in size
Target sequence (Q96KQ7 913-1193 limits assumed): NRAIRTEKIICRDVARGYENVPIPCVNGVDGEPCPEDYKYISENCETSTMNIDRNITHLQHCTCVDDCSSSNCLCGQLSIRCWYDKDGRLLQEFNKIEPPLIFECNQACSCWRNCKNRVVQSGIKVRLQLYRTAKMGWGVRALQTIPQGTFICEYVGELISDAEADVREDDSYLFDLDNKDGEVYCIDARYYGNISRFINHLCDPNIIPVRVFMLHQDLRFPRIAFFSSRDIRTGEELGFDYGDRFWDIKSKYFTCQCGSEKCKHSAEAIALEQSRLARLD
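Signal arises when biotinylated H3K9 peptide, once monomethylated, bridges streptavidin donor and antibody-captured acceptor beads. Enzyme at 20 nM was preincubated 15 min with test compounds; peptide 500 nM and SAM 20 uM then reacted for 2 h.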
BAZ2B block: BAZ2B (human) inhibition. Q9UIF8. AlphaScreen BAZ2B-H3K14Ac peptide displacement. Potency, µM (titrated, usually from 114 µM), for the others: top-dose activity change, negative = inhibition, hits mostly inhibitors. 360,000 tested, 4.4% active; further: on the % scale 0 is the no-effect control and ±100 the full control effect; nearly all actives have a fitted effect of over 60% in size
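AlphaScreen displacement of biotin-H3(5-23)K14Ac peptide (50 nM final) from BAZ2B (50 nM final) in PBS pH 7.4, 0.01% Tween-20; complex preformed 30 min RT, then compounds (top 110 uM) 30 min RT, beads 20 min dark.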
Sfp PPTase inh: inhibitors of Bacillus subtilis Sfp phosphopantetheinyl transferase | Biochemical Sfp PPTase activity, qHTS | AID 1490 | Q9F4F7 | Potency, µM, without a hit: largest response in the series, negative = inhibition, usual class: inhibitors | 310,000 tested, 3.5% active;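 further: the enzyme is Sfp with the accession as filed and its product quenches rhodamine fluorescence; 0% = enzyme reaction without inhibitor and -100% = no enzyme wells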
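Fluorescence-quenching assay with 15 nM Sfp, 5 uM rhodamine-CoA and 12.5 uM BHQ-2-labelled ybbR peptide in pH 7.6 Hepes/MgCl2 buffer. Enzyme was pre-incubated with compound for 15 min at room temperature. Rate was taken from the 30-min fluorescence change (525/598 nm).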
The depositor's hits bear a star; ? = inconclusive; . = not tested or not shown; [ ] = remark or other dose. Only some compounds are listed: those with a hit (about 12% of all), similar ones and a draw of the others. The call rests on the fitted dose curve; in most records, active means well fitted curve in the direction sought with a large enough effect; inconclusive means small, poorly fitted or top-dose-only effect, or another doubt; inactive means no such curve, though single readings can be large; an effect the other way counts as inactive or inconclusive. Potency means the concentration at half of the fitted maximal effect.

SMILES	JMJD2A Tudor	HP1b chromo inh	G9a block	BAZ2B block	Sfp PPTase inh
O=C(c1ccccc1)N1N=C(c2ccccc2)CC1c1ccccc1O (stereo unspecified)	11.2µM*	?	?	?	10µM*
CCOC(=O)Cn1c(=O)cnc2ccccc21	-1.6%	17.2%	27.1%[12.7 µM]	-2.4%	3.2%
O=C(c1ccncc1)N1CCC2(CC1)CN(Cc1cc(C(F)(F)F)cc(C(F)(F)F)c1)C2	.	.	-0.1%[12.7 µM]	.	12.6%
O=C(NC1CC(=O)N(c2ccc(F)cc2)C1)C(c1ccccc1)c1ccccc1 (stereo unspecified)	-9.7%	53.8%	-6.0%[59 µM]	2.1%	.
COc1cc(OC)cc(C(=O)NC(=S)Nc2nnn(C)n2)c1	?	?	10µM*	?	35.5µM*
C[C@H](CO)N1C[C@H](C)[C@@H](CN(C)C(=O)Nc2ccc3c(c2)OCO3)Oc2c(NC(=O)c3ccncc3)cccc2C1=O	-22.5%	29.9%	.	.	.
CSc1nc(C)c2c(n1)N(c1cccc(C)c1)CC2	12.8%	59.2%	18.1%[59 µM]	10.0%	-26.1%
N#Cc1nc(COc2ccc(Br)cc2)oc1NCCN1CCOCC1	-26.8%	13.1%	50.1µM*	?	2.9%
O=C(CN(Cc1cccs1)C(=O)CSc1nnc(COc2ccccc2)o1)NC1CCCC1	-12.5%	32.3%	-2.1%[59 µM]	-8.2%	-7.6%
CCCCNc1oc(-c2ccc(COc3ccccc3C)o2)nc1C#N	-18.9%	10.4%	?	-34.2%	.
CC(OC(=O)CCC1CCCCC1)C(=O)Nc1ccc(S(N)(=O)=O)cc1 (stereo unspecified)	-15.9%	11.5%	56.2µM*	7.4%	.
c1ccc(CSc2nnnn2-c2ccccc2)cc1	45.0%	109.0%	211.4%	148.1%	-10.3%
COc1ccc(NC(=O)CCS(=O)(=O)c2nc(-c3ccc4c(c3)OCO4)cc(C(F)(F)F)n2)cc1OC	-19.5%	16.0%	11.2µM*	-10.6%	.
CCOC(=O)N1CCC(N2Cc3cccc(C(=O)NC(C)c4ccc5c(c4)OCCO5)c3C2=O)CC1 (stereo unspecified)	-31.7%	22.5%	39.8µM*	-10.3%	-22.3%
C[N+](C)(C)c1ccc(/C=N/Nc2nc(Cl)c(C#N)c(Cl)c2Cl)cc1	31.6µM*	9.0%	?	50.1µM*	-7.5%
CCCCn1c(N)c(N(CC(C)C)C(=O)C2CCN(S(=O)(=O)c3ccc(Cl)cc3)CC2)c(=O)[nH]c1=O	-10.3%	11.8%	-52.3%	-13.5%	.
Cc1c(NC(=S)NC(=O)c2ccc(-c3ccc(Cl)cc3)o2)cccc1C(=O)O	-21.7%	8.6%	44.7µM*	-26.7%	-28.9%
O=C(O)c1cccc(NS(=O)(=O)c2ccc(-c3ccc(S(=O)(=O)Nc4cccc(C(=O)O)c4)cc3)cc2)c1	-26.8%	23.9%	50.1µM*	-13.4%	11.9%
CCCn1c(C(C)Nc2nc(-c3ccc(C)cc3)cs2)nc2ccccc21 (stereo unspecified)	?	-3.2%	89.1µM*	?	-9.0%
COc1ccc(S(=O)(=O)Nc2c(C(=O)O)[nH]c3ccccc23)cc1OC	?	-13.6%	12.6µM*	?	?
COC(=O)C1=C(C)N(c2ccc(F)cc2)C(=O)C1	-10.7%[57.1 µM]	60.9%	44.7µM*	11.7%	11.9%
O=C(Oc1nsnc1N1CCOCC1)c1ccccc1	-34.6%	-23.4%	35.5µM*	-4.2%	-29.1%
CN1C2=CC=CC=CC2=[N+](C)C12C=CC(=[N+]([O-])[O-])C=C2[N+](=O)[O-] (stereo unspecified)	-28.2%	?	31.6µM*	35.5µM*	-15.2%
CC(NS(=O)(=O)c1ccc2c(c1)C(=O)c1cc(S(=O)(=O)NC(C)C(=O)O)ccc1-2)C(=O)O (stereo unspecified)	10µM*	?	28.2µM*	-20.2%	-3.6%
C=CCn1c2c(c(=O)[nH]c1=S)CN(C(C)c1ccccc1)CN2 (stereo unspecified)	-8.1%	32.1%	-33.9%	-11.0%	9.9%
